Hits are enriched below; roughly 7.4% of the tested compounds scored in any of these assays.
SMN2 splice enh – SMN2 splice variant enhancement. 210,000 compounds, 2.8% hits. AID 1458. HEK293 SMN2-luciferase splicing reporter, luminescence, 30-36 h. Potency, µM (highest dose often 46.1 µM), without a hit: at the highest dose activity change, positive = activation, most hits filed as activators; note: % of control where 0% means no effect; nearly all actives have a fitted effect of over 55% in size
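qHTS luciferase splicing reporter: luminescence rises when SMN2 exon 7 is included in transfected HEK293 cells. Compound exposure lasted 30-36 h at 37C, with 4.5 mM final sodium butyrate as control, followed by a ONE-Glo read.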
NPC1 prom act – NPC1 promoter activation; Huh7 NPC1 promoter luciferase reporter, 24 h; 320,000 compounds, 2.4% hits; Potency, µM (highest dose often 9.22 µM), for inactives: at the highest dose activation, actives largely listed as activators; note: % of control where 0% means no effect; nearly all actives have a fitted effect of over 60% in size
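Cells: Huh7 expressing luciferase under the NPC1 promoter, 1500/well. Seeded 2 h, compound added, incubated 24 h at 37 °C. Luciferase reagent, 10 min ambient, then luminescence.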
FLuc counter – firefly luciferase modulation, counter-screen for miR-21 project | P08659 | purified FLuc, Km substrates, luminescence inhibition | Potency, µM (doses to about 57.5 µM), without a hit: at the top dose activity change, negative = inhibition, most hits filed as inhibitors | 360,000 compounds, 6.9% hits;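 note: plate controls were vehicle for no effect and reference inhibitor for full effect; nearly all actives have a fitted effect of over 55% in size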
Target sequence (P08659 whole entry, looked up): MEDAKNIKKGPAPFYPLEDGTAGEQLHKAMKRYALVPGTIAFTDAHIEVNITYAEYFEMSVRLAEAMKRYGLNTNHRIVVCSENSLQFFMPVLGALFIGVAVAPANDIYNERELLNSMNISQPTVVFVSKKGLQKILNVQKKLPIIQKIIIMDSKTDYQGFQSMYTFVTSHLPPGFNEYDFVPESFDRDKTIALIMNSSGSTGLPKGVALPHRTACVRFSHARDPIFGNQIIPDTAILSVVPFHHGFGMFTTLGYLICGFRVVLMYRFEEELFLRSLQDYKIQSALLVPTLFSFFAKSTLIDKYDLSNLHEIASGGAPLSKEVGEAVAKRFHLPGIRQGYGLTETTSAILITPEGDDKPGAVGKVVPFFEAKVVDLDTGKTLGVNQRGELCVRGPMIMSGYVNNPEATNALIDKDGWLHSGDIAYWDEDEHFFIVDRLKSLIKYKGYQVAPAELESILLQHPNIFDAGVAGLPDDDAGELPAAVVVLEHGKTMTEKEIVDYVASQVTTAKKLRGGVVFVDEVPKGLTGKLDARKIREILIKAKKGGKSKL
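Biochemical qHTS of compounds, final roughly 60 µM downward over six points, against 10 nM purified firefly luciferase using Km concentrations of substrates (10 uM D-luciferin, 10 uM ATP) in Tris acetate pH 7.5 buffer; luminescence output.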
Rab9 prom act – Rab9 promoter activation; Huh7 Rab9 promoter-luciferase reporter, luminescence, 24 h; Potency, µM (titrated, usually from 9.22 µM), for inactives: top-dose activation, negative = inhibition, actives largely listed as activators; 320,000 compounds, 2.8% hits; note: % of control where 0% means no effect; nearly all actives have a fitted effect of over 60% in size
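Steps: seed 1500 Huh7 Rab9-luc cells per well, rest 2 h at 37 °C; add compound in DMSO; incubate 24 h; add luciferase reagent, 10 min ambient; read luminescence.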
p53 reactivator – mutant p53 re-activation in reporter cells | H1299 p53-A138V BP100-luciferase reporter, luminescence, 24 h | Potency, µM (series often up to 92.2 µM), for the others: top-dose activity change, positive = activation, hits mostly activators | 320,000 compounds, 0.063% hits | AID 504706; note: % of control where 0% means no effect; nearly all actives have a fitted effect of over 45% in size
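H1299 (p53-null), stable ts p53-A138V + BP100-Luc; 1000 cells/well, Opti-MEM/10% FBS; cpd 4 pt, 1:5; 24 h, 37 deg C, 5% CO2; detection reagent 10 min RT; luminescence.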
ELG1 genotox – inducers of genotoxicity in HEK293T ELG1-luciferase cells; HEK293T ELG1-luciferase reporter, luminescence, 16 h; Potency, µM (highest dose often 46 µM), for the others: at the highest dose activity change, positive = activation, most hits filed as activators; 330,000 compounds, 1.3% hits; AID 504466; note: % of control where 0% means no effect; nearly all actives have a fitted effect of over 60% in size
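Step 1: seed 2,000 HEK293T ELG1-luciferase cells per well. Step 2: add compound or DMSO, incubate 16 hr at 37 °C. Step 3: ONE-Glo, 30 min at room temperature, read luminescence.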
The depositor's hits bear a star; ? = inconclusive; . = not tested or not shown; [ ] = remark or other dose. Calls come from the whole dose curve; as a rule, active = well fitted curve in the direction sought with a large enough effect; inconclusive = small, poorly fitted or top-dose-only effect, or another doubt; inactive = no such curve, though single readings can be large; an effect the other way counts as inactive or inconclusive. Potency is the fitted concentration of half-maximal effect.

SMILES	SMN2 splice enh	NPC1 prom act	FLuc counter	Rab9 prom act	p53 reactivator	ELG1 genotox
COC(=O)c1ccc(COc2ccc(C=O)cc2)o1	.	2.4%	-14.7%	-3.0%	1.2%	2.0%
CCc1ccc(N2CC(C(=O)OCC(=O)c3c(N)n(CC(C)C)c(=O)n(C)c3=O)CC2=O)cc1 (stereo not given)	.	0.0%	6.6%	-5.1%	2.3%	1.5%
CC(C)(C)c1ccc(OCc2nc(-c3ccccn3)no2)c(Br)c1	12.6µM*	.	3.01µM*	.	.	.
O=C(OCc1nc2ccc(Cl)cc2n1CCO)c1ccccc1	2.3%	1.5%	0.9%	3.3%	-5.2%	1.7%
OCCCNc1ncnc2c1cnn2-c1ccc(Cl)cc1	.	0.199µM*	1.9µM*	0.282µM*	5.6%	?
Cc1ccc(NC(=O)C(=O)NC2CCCCC2)cc1	5.01µM*	1.58µM*	?	1.12µM*	?	?
O=C(O)c1ccc(NC(=O)c2ccccc2NC(=O)c2ccccc2Br)cc1	.	0.4%	16.9µM*	0.9%	-2.4%	5.1%
Cc1cc(C(=O)O/N=C(\N)c2ccc(C(C)(C)C)cc2)no1	.	3.55µM*	6.01µM*	1.78µM*	9.4%	10.2%
O=C(Nc1ccc2c(c1)OCCO2)c1c(F)cccc1F	12.6µM*	2.51µM*	6.01µM*	3.16µM*	22.4µM*	3.26µM*
O=C(c1cc(-c2cccc(Cl)c2)on1)N1CCN(c2ccc(F)cc2)CC1	.	-3.6%	1.3%	-1.0%	4.7%	21.6%
COc1cc(OC)cc(C(=O)NC(C(=O)Nc2ccc3c(c2)OCCO3)C(C)C)c1 (stereo not given)	.	12.8%	?	18.7%	?	16.6%
Cc1cc(C)n(-c2nnc(NC34CC5CC(CC(C5)C3)C4)nn2)n1	11.2µM*	2µM*	2.39µM*	3.55µM*	?	?
COc1ccc(NC(=O)c2cccc(C(=O)Nc3ccc(OC)cc3)n2)cc1	-5.7%	2.2%	5.36µM*	-2.2%	0.1%	16.0%
CCc1nnc(NC(=O)CSc2nc(-c3ccc(F)cc3)cc(-c3ccccc3)c2C#N)s1	.	-2.4%	?	-1.1%	4.0%	5.5%
CCCCN(C)c1ncnc2c1cnn2-c1cccc(Cl)c1	.	.	2.69µM*	.	.	.
CC(Nc1nc(-c2cccnc2)nc2ccccc12)c1ccc(F)cc1 (stereo not given)	.	-3.0%	0.5%	1.9%	-4.3%	-0.1%
Nc1ccccc1SSc1ccccc1N	.	-0.1%	10.7µM*	6.0%[1.84 µM]	?	9.6%
O=C(NCC1CCCO1)c1coc2nc3ccccc3nc12 (stereo not given)	5.4%	3.3%	10.7µM*	8.6%	?	-0.8%
Cc1ccc2nc(-c3ccc(NC(=O)CN4CCN(C(=O)c5ccco5)CC4)cc3)sc2c1	?	?	4.78µM*	?	?	?
CCCC(=O)Nc1ccc(NC(=O)c2ccco2)c(OC)c1	?	?	15.1µM*	?	?	?
CCOC(=O)C1CCN(C(=O)Nc2ccc(OC)c(OC)c2)CC1	-10.1%	0.4%	-0.6%	-1.1%	-4.8%	1.9%
COc1ccc2oc(=O)c(C(=O)NCc3ccc(C)cc3)cc2c1	.	-1.4%	-0.2%	-0.1%	.	2.5%
O=S(=O)(c1cccc(Br)c1)N1CCN(CCc2ccccc2)CC1	.	1.6%	2.1%	-8.7%	7.3%	-23.0%
Nc1cc([N+](=O)[O-])cc2oc(-c3ccccc3)cc12	.	?	19µM*	?	11.0%	?
CC(C)Cc1nn2c(=O)cc(COC(=O)c3ccccc3NC(=O)c3cccs3)nc2s1	.	.	-6.2%	.	.	.
SMILES	SMN2 splice enh	NPC1 prom act	FLuc counter	Rab9 prom act	p53 reactivator	ELG1 genotox
O=c1oc(CCCO)cc2ccc(C#Cc3ccsc3)cc12	.	?	?	-9.2%	13.3%	11.5%
O=C(c1cnccn1)N1CCC2(CC1)CN(Cc1ccccc1)C2	3.4%	.	.	.	.	.
COc1ccc(OC)c(NC(=O)c2cc(S(=O)(=O)NCCc3ccc(Cl)cc3)ccc2F)c1	.	.	1.6%	.	.	.
Cc1ccc(N=Nc2c(N)[nH]n3c(=O)cc(-c4ccccc4)nc23)cc1	-74.1%	0.9%	9.53µM*	-3.1%	5.8%	1.5%
CC(=O)c1ccc(NC(=O)c2ccc3c(c2)N(Cc2cccc(Cl)c2)C(=O)c2ccccc2S3(=O)=O)cc1	3.2%	.	1.1%	.	.	.
CC(C)S(=O)(=O)C1=NSC2=NC(=O)/C(=C\c3ccc(-c4cccc(C(=O)O)c4)o3)C(=N)N21	1.4%	-3.0%	13.5µM*	-2.6%	5.6%	-9.2%
